In PubChem BioAssay (EPA / NIEHS):
Where “and” joins values, the source holds several entries; their conditions need not be identical. Equal values may be shown once. Some compounds were tested as several samples or in several runs, with calls that do not always agree. Calls of active or inactive are those of the source. How the source made its calls: active means hit-call score of the fitted dose curve at least 0.9, where 1 is the maximum; inactive means score below 0.9.

These molecules were tested on Matrix Metallopeptidase 1 (MMP1), MMP1 (gene 4312) (assay: BSK_BE3C_MMP1: BioMAP Diversity Plus: BE3C Assay for Matrix Metallopeptidase 1 (MMP1) Biomarker Activity (AID 2283024)). Settings: primary human bronchial epithelial cells; actives raise or lower the signal.
Procedure, shortened: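 In this multiplexed primary-cell system, human bronchial epithelium received chemicals for 24 h before an ELISA for MMP1. Values reflect bidirectional fits normalised to the DMSO baseline.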
For `OCC(F)(F)C(F)(F)C(F)(F)C(F)F`, the outcome was “inactive”.
`Oc1ccc(Nc2ccccc2)cc1` was tested, and the outcome was “inactive”.
For `O=C(O)C(F)(F)C(F)(F)OC(F)(F)F`, the outcome was “inactive”.
In the case of `CCCCCCOC(=O)c1ccccc1O`, the outcome is reported as “inactive”.
`O=S(=O)(O)C(F)(F)C(F)(F)C(F)(F)C(F)(F)C(F)(F)C(F)(F)C(F)(F)F` was tested, and the AC50 was 8.64 µM (active) and 15.6 µM (active).
`O=C(O)C(F)(F)C(F)(F)C(F)(F)C(F)(F)F` was tested, and the outcome was “inactive”.
`O=C(O)C(F)(F)C(F)(F)C(F)(F)F` was tested, and the outcome was “inactive”.
With `C=CC(F)(F)C(F)(F)C(F)(F)C(F)(F)C(F)(F)C(F)(F)C(F)(F)C(F)(F)C=C` the outcome was “inactive”.
For `CC(=O)Nc1ccc(N=Nc2cc(C)ccc2O)cc1`, the AC50 was 24.7 µM (active).
For `N=C(N)C(F)(F)C(F)(F)C(F)(F)C(F)(F)C(F)(F)C(F)(F)C(F)(F)F`, the AC50 was 19.4 µM (active) and the outcome was “inactive”.
`O=C(O)C(F)(F)C(F)(F)C(F)(F)C(F)(F)C(F)(F)C(F)(F)C(F)(F)C(F)(F)Cl` was tested, and the AC50 was 7.12 µM (active) and 55.3 µM (active).
For `O=P(O)(O)OCCC(F)(F)C(F)(F)C(F)(F)C(F)(F)C(F)(F)C(F)(F)F`, the outcome was “inactive”.
In the case of `CCCCCCCOC(=O)c1ccccc1C(=O)OCCCCCCC`, the outcome is reported as “inactive”.
In the case of `CCCCCCCCCCCCCCCC[N+](C)(C)Cc1ccccc1`, the AC50 is reported as 9.34 µM (active).
`FC(F)(F)C(F)(F)C(F)(F)CI` was tested, and the outcome was “inactive”.
For `O=C(O)C(F)(F)C(F)(F)C(F)(F)C(F)(F)C(F)(F)C(F)(F)C(F)(F)C(F)(F)C(F)(F)C(F)(F)C(F)(F)C(F)(F)C(F)(F)F`, the outcome was “inactive”.
For `O=C(O)C(F)(F)C(F)(F)C(F)(F)C(F)(F)C(F)(F)C(F)(F)C(F)(F)C(F)(F)C(F)(F)C(F)(F)C(F)(F)C(F)(F)F`, the outcome was “inactive”.
